Activity calls are given as the source filed them. No stated cut-off is given here; in the data, active means remaining activity below about 50%; inactive means the rest.
The compounds below were run against Phospholipase D1 (Homo sapiens) (UniProt Q13393) (assay: PLD1 inhibitors in cells, Calu-1 cells, single concentration (AID 602144;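 further: tested at 200 nM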)). Conditions: cellular PLD1 activity, hits give low values.
Chain of Phospholipase D1 (Homo sapiens) (Q13393 whole entry, looked up): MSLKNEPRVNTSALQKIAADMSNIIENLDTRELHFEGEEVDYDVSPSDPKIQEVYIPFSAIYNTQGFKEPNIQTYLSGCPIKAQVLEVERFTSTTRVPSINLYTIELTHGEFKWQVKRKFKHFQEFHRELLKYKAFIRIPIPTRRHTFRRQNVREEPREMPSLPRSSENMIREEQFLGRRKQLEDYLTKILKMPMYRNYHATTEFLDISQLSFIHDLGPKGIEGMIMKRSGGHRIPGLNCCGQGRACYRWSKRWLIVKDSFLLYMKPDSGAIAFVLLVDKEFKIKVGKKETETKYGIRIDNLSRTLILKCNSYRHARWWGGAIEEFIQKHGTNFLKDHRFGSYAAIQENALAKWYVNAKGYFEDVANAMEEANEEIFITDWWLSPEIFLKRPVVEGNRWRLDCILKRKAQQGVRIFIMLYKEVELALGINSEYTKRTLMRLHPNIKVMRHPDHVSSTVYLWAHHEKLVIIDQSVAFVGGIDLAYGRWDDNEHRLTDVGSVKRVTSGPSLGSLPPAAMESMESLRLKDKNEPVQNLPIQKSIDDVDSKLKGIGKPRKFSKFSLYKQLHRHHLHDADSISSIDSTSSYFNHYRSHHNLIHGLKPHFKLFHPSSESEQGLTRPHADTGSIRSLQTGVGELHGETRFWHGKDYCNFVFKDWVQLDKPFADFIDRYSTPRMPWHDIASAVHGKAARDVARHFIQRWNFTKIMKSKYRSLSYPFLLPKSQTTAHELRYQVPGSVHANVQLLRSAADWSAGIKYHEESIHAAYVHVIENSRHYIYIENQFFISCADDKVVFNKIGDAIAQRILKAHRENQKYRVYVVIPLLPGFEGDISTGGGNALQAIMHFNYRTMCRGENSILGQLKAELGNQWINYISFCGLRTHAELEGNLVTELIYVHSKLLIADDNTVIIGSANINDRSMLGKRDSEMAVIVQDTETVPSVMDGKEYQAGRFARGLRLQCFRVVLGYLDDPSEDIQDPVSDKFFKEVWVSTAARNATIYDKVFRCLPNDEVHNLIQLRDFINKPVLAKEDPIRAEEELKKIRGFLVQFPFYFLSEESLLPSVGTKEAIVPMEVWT
Chain of Phospholipase D1 (Homo sapiens) (Q13393 whole entry, looked up): as above

Question: How did the remaining activity turn out when `O=C(NCCN1CCC2(CC1)C(=O)Oc1ccccc12)c1cnc2ccccc2c1` was run?
Answer: Its remaining activity is 105% (inactive).

Question: `C[C@@H](CN1CCC2(CC1)C(=O)NCN2c1ccc(F)c(F)c1)NC(=O)c1ccc(F)cc1` was tested. Which remaining activity did it give?
Answer: Its remaining activity is 22.8% (active).

Question: With `C[C@H](N)CN1CCC2(CC1)C(=O)NCN2c1ccccc1` (tested in a mixture with another compound) as the compound, how does the remaining activity read?
Answer: Its remaining activity is 96.4% (inactive).

Question: Which remaining activity does the source give for `O=C(NCCN1CCC2(CC1)C(=O)NCN2c1cccc(F)c1)C12CC3CC(CC(C3)C1)C2` here?
Answer: The remaining activity was 98.7% (inactive).

Question: How did the remaining activity turn out when `CN1CN(c2ccccc2)C2(CCN(CCNC(=O)c3ccc4ccccc4c3)CC2)C1=O` was run?
Answer: The remaining activity was 97.9% (inactive).

Question: For `O=C(NCCN1CCC2(CC1)C(=O)NCN2c1ccccc1)c1cnc2ccccc2n1`, which remaining activity is on record?
Answer: Its remaining activity is 96.5% (inactive).

Question: `O=C(CN1CCC2(CC1)C(=O)NCN2c1ccccc1)c1ccccc1` was tested. Which remaining activity did it give?
Answer: Its remaining activity is 102% (inactive).

Question: Which remaining activity does the source give for `Cc1cccc(C(=O)NCCN2CCC3(CC2)C(=O)NCN3c2ccccc2)n1` here?
Answer: Its remaining activity is 123% (inactive).

Question: Which remaining activity does the source give for `O=C(Cc1ccccc1Br)NCCN1CCC2(CC1)C(=O)NCN2c1cccc(F)c1` here?
Answer: Its remaining activity is 100% (inactive).

Question: `NC1(CN2CCC3(CC2)C(=O)NCN3c2ccccc2)CCCC1` (tested in a mixture with another compound) was tested. Which remaining activity did it give?
Answer: The remaining activity was 85.3% (inactive).

Question: `O=C(NCCN1CCC2(CC1)C(=O)NCN2c1ccccc1)c1ncc[nH]1` was tested. Which remaining activity did it give?
Answer: The remaining activity was 62.9% (inactive).

Question: Which remaining activity does the source give for `O=C(NCCCN1CCC2(CC1)C(=O)NCN2c1ccccc1)c1ccc2ccccc2c1` here?
Answer: The remaining activity was 81% (inactive).

Question: For `C[C@@H](CN1CCC2(CC1)C(=O)NCN2c1ccccc1)NC(=O)c1ccc2ccccc2c1`, which remaining activity is on record?
Answer: The remaining activity was 4.56% (active).
